From PubChem BioAssay
BAZ2B inh: blocks human BAZ2B. AID 504333. 360,000 tested, 4.4% active. AlphaScreen BAZ2B-H3K14Ac peptide displacement. Potency, µM (titrated, usually from 114 µM), for inactives: top-dose activity change, negative = inhibition, most hits filed as inhibitors; further: on the % scale 0 is the no-effect control and ±100 the full control effect; nearly all actives have a fitted effect of over 60% in size
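BAZ2B (50 nM) with biotin-H3(5-23)K14Ac peptide (50 nM) in PBS pH 7.4, 0.01% Tween-20, preformed 30 min, then compound 30 min at room temperature; top concentration 110uM. AlphaScreen streptavidin donor/nickel chelate acceptor beads (10 ug/mL final), 20 min dark, signal read.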
ALOX12 inh: blocks human arachidonate 12S-lipoxygenase. P18054. purified 12hLO, xylenol orange hydroperoxide absorbance. Potency, µM (top dose mostly 108 µM), for the others: at the top dose activity change, negative = inhibition, actives largely listed as inhibitors. 580,000 tested, 1.1% active. AID 1671190; further: on the % scale 0 is the no-effect control and ±100 the full control effect
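Hydroperoxide product was detected by ferrous iron/xylenol orange as the 573 to 405 nm absorbance ratio. Arachidonic acid at 40 uM (final) was turned over for 30 min at room temperature by 150 nM human 12hLO, pH 7.0 Hepes buffer, after 15 min compound preincubation.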
HP1b binding inh: HP1-beta chromodomain-methylated histone interaction inhibition; AlphaScreen HP1-beta / biotin-H3K9me3 peptide binding; Potency, µM (top dose mostly 114 µM), for the others: at the highest dose activity change, negative = inhibition, usual class: inhibitors; 390,000 tested, 0.56% active; AID 540317; further: nearly all actives have a fitted effect of over 70% in size
Target sequence (P83916 whole entry, looked up): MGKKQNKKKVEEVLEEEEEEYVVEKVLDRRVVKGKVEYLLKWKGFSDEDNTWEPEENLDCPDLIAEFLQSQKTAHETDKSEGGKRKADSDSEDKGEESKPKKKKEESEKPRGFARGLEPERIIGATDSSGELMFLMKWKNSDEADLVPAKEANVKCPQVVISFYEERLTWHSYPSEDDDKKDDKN
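AlphaScreen: HP1-beta (50 nM) preformed 30 min with biotin-H3(1-18)K9me3 peptide (50 nM) in PBS pH 7.4, 0.01% Tween-20. Compound added for 30 min at RT, then streptavidin donor/nickel chelate acceptor beads (10 ug/mL) for 30 min.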
Sfp PPTase inh: Sfp phosphopantetheinyl transferase inhibition; Q9F4F7; Biochemical Sfp PPTase activity, qHTS; 310,000 tested, 3.5% active; Potency, µM, inactives show largest response in the series, negative = inhibition, usual class: inhibitors; AID 1490;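 further: the enzyme is Sfp with the accession as filed and its product quenches rhodamine fluorescence; 0% = enzyme reaction without inhibitor and -100% = no enzyme wells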
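With Hepes-Na pH 7.6 buffer containing 10 mM MgCl2, Sfp (15 nM) modified BHQ-2-YbbR (12.5 uM) using rhodamine-CoA (5 uM). Two reads 30 minutes apart at 525/598 nm yielded each well's rate.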
G9a inh: blocks human histone lysine methyltransferase G9a | Q96KQ7 | AID 504332 | Potency, µM (top dose mostly 102 µM), for inactives: at the top dose activity, negative = inhibition, most hits filed as inhibitors | 350,000 tested, 8.8% active | G9a H3K9 monomethylation, AlphaScreen, 2 h; further: on the % scale 0 is the no-effect control and ±100 the full control effect; nearly all actives have a fitted effect of over 75% in size
Target sequence (Q96KQ7 913-1193 limits assumed): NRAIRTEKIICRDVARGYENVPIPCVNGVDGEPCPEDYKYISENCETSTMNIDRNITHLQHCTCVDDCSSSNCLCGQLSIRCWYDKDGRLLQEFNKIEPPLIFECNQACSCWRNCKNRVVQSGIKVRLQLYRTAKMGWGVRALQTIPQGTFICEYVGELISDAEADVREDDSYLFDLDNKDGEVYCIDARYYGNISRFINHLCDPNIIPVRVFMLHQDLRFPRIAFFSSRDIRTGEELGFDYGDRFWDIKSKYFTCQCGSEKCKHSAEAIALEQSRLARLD
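Enzyme 20 nM + cpd, 15 min RT; add b-H3K9 pep 500 nM / SAM 20 uM; 2 h RT; anti-H3K9me1 Ab 0.5 ug/mL + SA donor / anti-rabbit acceptor beads 20 ug/mL each, 10 min; AlphaScreen read.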
JMJD2A Tudor: JMJD2A Tudor domain (human) inhibition. O75164. AlphaScreen JMJD2A-Tudor / H3K4me3 peptide binding. Potency, µM (top dose mostly 114 µM), without a hit: top-dose activity change, negative = inhibition, actives largely listed as inhibitors. 390,000 tested, 4.4% active. AID 504339; further: on the % scale 0 is the no-effect control and ±100 the full control effect; nearly all actives have a fitted effect of over 50% in size
* marks the source's active call; other numbers are inactive results; ? = inconclusive; · = no result shown; ! = not active in a repeat; [ ] = another dose, or the depositor's remark. This is a sample that favours compounds with a hit; in the whole collection about 8.7% have one here. The call rests on the fitted dose curve; in most records, active means well fitted curve in the direction sought with a large enough effect; inconclusive means small, poorly fitted or top-dose-only effect, or another doubt; inactive means no such curve, though single readings can be large; an effect the other way counts as inactive or inconclusive. Potency means the concentration at half of the fitted maximal effect.

SMILES	BAZ2B inh	ALOX12 inh	HP1b binding inh	Sfp PPTase inh	G9a inh	JMJD2A Tudor
CCOC(=O)C1=C(C)N=c2s/c(=C\c3ccc(OC(C)=O)cc3)c(=O)n2C1/C=C/c1ccccc1 (centres undefined)	12.1%	-27.1%	27.5%	-9.7%	20.4%[59 µM]	-0.7%
Cc1cc(C)cc(-n2ccnc2SCC(=O)Nc2ccccc2F)c1	28.2µM*	-20.3%	?	·	14.1µM*	?
CCOc1ccccc1OCC(=O)Nc1cc(S(=O)(=O)N2CCCCC2)ccc1N1CCN(CC)CC1	-1.5%	?	-13.7%	·	3.55µM*	-24.1%
COc1ccc(NC(=O)C(Cc2ccccc2)n2cccc2)c(OC)c1 (centres undefined)	35.5µM*!	5.9%	-4.4%[57 µM]	-4.3%	?	-26.3%
CNC(=S)c1ccc(N(C)C)cc1	·	-6.0%	·	·	·	·
Cc1ccc(C)c(NC(=O)C2CC3CCC2C3)c1 (centres undefined)	-0.4%	-16.2%	49.6%	7.2%	·	-8.6%
Cc1ccc(OCc2nnc(SCC(=O)Nc3ccc(N4CCOCC4)cc3)o2)cc1	-16.9%	-13.3%	25.0%	12.3%	-10.9%	-12.3%
Cc1ccc(C(=O)Nc2ccc(Br)cc2)cc1S(=O)(=O)Nc1ccccn1	-35.7%	-26.9%	30.5%	10.4%	79.4µM*	0.0%
CC1(C)C/C(=N/O)C=CO1	·	-7.5%	·	·	·	·
CCCOc1ccc(C(=O)NNC(=S)NC(=O)c2ccccc2)cc1	-24.9%	35.5µM*	0.9%	12.5%	?	?
COc1ccccc1CNCC(=O)Nc1ccc(N(C)C)cc1	50.1µM*	0.0%	-17.2%	-19.0%	-10.0%[2.33 µM]	3.98µM*
CCCCCCCc1n[nH]c(=S)n1Cc1ccccc1	-3.4%	?	27.5%	-9.3%	·	?
COc1ccc(CNC(=O)C2(N3C[C@@H](C)O[C@@H](C)C3)Cc3ccccc3C2)cc1	·	-7.9%	·	·	·	·
CC(C)c1ccccc1NC(=S)NC(=O)C1CCCCC1	·	15.8µM*	35.9%	·	·	1.9%
CCc1nc(-c2ccccc2)n2cc[nH]c(=O)c12	·	34.7%	·	·	·	·
Fc1ccccc1CCNc1cc(Cl)nc2ccnn12	·	40.8%[176 µM]	·	·	·	·
Cc1ccc2c(c1)C(=O)C(=O)N2Cc1ccc(C(F)(F)F)cc1	·	0.0%	1.2%	·	·	-31.2%
CCCN(CCC)S(=O)(=O)c1ccc(C(=O)NCc2n[nH]c(=S)n2-c2ccc(Cl)c(Cl)c2)cc1	?	?	24.2%	9.6%	17.8µM*	?
COC(=O)c1ccccc1NC(=O)Cn1c(CCC(=O)O)ccc1-c1cccs1	-27.3%	7.4%	-4.3%	56.2µM*	?	-29.2%
COc1cc(C(c2c(C)[nH][nH]c2=O)c2c(C)[nH][nH]c2=O)cc(OC)c1OC	-6.8%	-3.3%	-3.1%	-8.5%	-22.9%	-14.1%
O=C(O)C1Nc2c(O)cccc2C2C=CCC12 (centres undefined)	1.58µM*	87.9%	28.2µM*	-19.0%	10µM*	2.51µM*
Cc1cc(C(=O)OCC(=O)Nc2ccc(C)c(C)c2)c2ccccc2n1	·	15.5%	·	·	·	·
COc1ccc(/C=N/NC(=O)c2cc(-c3cccn3C)n[nH]2)cc1OC	50.1µM*	-3.2%	?	4.7%	79.4µM*	-12.1%[57.1 µM]
CS(=O)(=O)c1ccc(CN2C[C@@H](F)[C@@H](OCc3nc4ccc(F)cc4[nH]3)C2)cc1	·	8.2%[176 µM]	·	·	·	·
CC(Sc1n[nH]c(-c2cccs2)n1)C(=O)Nc1c(F)cccc1F (centres undefined)	·	-25.0%	·	·	·	·
SMILES	BAZ2B inh	ALOX12 inh	HP1b binding inh	Sfp PPTase inh	G9a inh	JMJD2A Tudor
Cc1oc(=O)c(NC(=O)c2ccc(Cl)cc2)cc1C(=O)c1ccccc1	2.0%	?	-10.5%	8.91µM*	·	?
CC1=C(C(=O)Nc2ccccc2)C(c2ccccc2)NC(=S)N1 (centres undefined)	·	-48.0%	·	·	·	·
O=C(NCc1n[nH]c(=S)n1-c1ccc(Cl)c(Cl)c1)c1ccc(S(=O)(=O)N2CCCCC2)cc1	-27.1%	?	14.3%	-3.3%	8.91µM*	-28.6%
COc1ccc(OCC(=O)NC2CCCCCCC2)cc1	3.0%	1.8%	41.1%	16.8%	3.9%	-1.4%
O=S(=O)(Nc1cc(C(F)(F)F)ccc1N1CCOCC1)c1ccc2ccccc2c1	-1.6%	?	59.0%	0.4%	50.1µM*	-7.3%
CCOc1ccc(NC(=S)NNC(=O)c2ccc(Br)cc2)cc1	-37.8%	?	-0.5%	18.2%	35.5µM*	?
S=C1NC[C@H](c2ccccc2)N1CCCCC1CCCCC1	-11.5%	35.5µM*	9.4%	30.6%	4.4%[12.7 µM]	-34.5%
COc1cc(OC)cc(-c2n[nH]c(=S)n2-c2cc(OC)ccc2OC)c1	-1.4%	0.0%	20.4%	-2.4%	?	7.94µM*
O=[N+]([O-])c1cc(-c2ncccn2)c([N+](=O)[O-])s1	?	-27.9%	19.7%	?	28.2µM*	-23.7%
